The text below walks through data of PubChem BioAssay AID1220 (Sanford-Burnham Center for Chemical Genomics, 2008).

The whole screen tested about 190,000 compounds, of which about 1,300 (0.68%) were called active. The full list was thinned out, with actives kept by preference. A number with no mark means an inactive call. No stated cut-off is given here; in the data, active means inhibition above about 50%; inactive means the rest.

In the experiment the target is Mannose-6-phosphate isomerase (Homo sapiens) (UniProt P34949). In words: MPI inhibition at elevated mannose 6-phosphate – biochemical, fluorescence intensity, high mannose 6-phosphate, primary screen (AID 1220). The conditions noted are these: recombinant PMI enzyme, coupled fluorescence intensity; at 20 µM; stronger effect = higher value.
Sequence of Mannose-6-phosphate isomerase (Homo sapiens) (P34949 whole entry, looked up): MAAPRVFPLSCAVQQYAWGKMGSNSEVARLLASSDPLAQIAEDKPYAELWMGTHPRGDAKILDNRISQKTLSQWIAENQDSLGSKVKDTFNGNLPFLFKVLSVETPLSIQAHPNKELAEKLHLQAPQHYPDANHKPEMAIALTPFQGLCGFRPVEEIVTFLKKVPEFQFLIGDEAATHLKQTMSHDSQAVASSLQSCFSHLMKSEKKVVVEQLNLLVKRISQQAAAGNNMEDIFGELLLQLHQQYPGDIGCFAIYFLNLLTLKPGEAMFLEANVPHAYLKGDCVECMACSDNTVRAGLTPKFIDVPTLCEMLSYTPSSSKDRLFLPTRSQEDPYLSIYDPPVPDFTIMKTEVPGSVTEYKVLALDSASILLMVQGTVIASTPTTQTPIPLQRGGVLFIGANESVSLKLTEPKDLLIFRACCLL
On to `O=C(NCc1ccccc1)C1=C[C@H](c2csc3ccccc23)C[C@H](OCCCCO)O1`, for which the inhibition is 53.9% (active).
`COc1ccc(NC(=S)NC(C)Cc2cccs2)cc1` (configuration not stated): the inhibition was 3.7%.
On to `CCN1CCc2c(C#N)c(N3CCOCC3)nc(NCc3ccccc3)c2C1`, for which the inhibition was 19.3%.
For `Cc1ccc(/C=C2/C(=O)N(c3ccccc3)C(=S)N2C)o1`, the inhibition was 52.2% (active).
As for `CC1=C(n2nnc([N+](=O)[O-])n2)C(c2cccnc2)C(C#N)=C(N)O1` (configuration not stated), the inhibition was 59.9% (active).
The same measure for `Oc1c(Cl)cc(Cl)cc1C=Nc1ccccc1N1CCCC1`: 33.7%; for `CCOc1cc(N2CCOCC2)c(OCC)cc1NC(=O)CSc1cccc[n+]1[O-]`: 16.7%; for `COC(=O)c1ccccc1NC(=O)CSc1nc(-c2ccco2)cc(C(F)(F)F)n1`: 12.4%.
The same measure for `O=C(NCc1ccccc1)C1=C[C@@H](c2coc3ccccc3c2=O)C[C@@H](OCCCCO)O1`: 8.5%; for `CCOc1cc(N2CCOCC2)c(OCC)cc1NC(=O)C(C)(C)C`: 27.9%.
The same measure for `CCCOC1(NC(=O)c2ccccc2)C(C)=CC(=O)C=C1C`: 55.4% (active); for `COCc1cc([C@@H]2C[C@H]3CN(c4ccccc4)C(=O)[C@]34CCCN24)ccc1OC`: 13.6%; for `CCOc1cc(NC(=S)NCC2CCCO2)c(OCC)cc1NC(=O)C1CC1` (configuration not stated): 5.5%.
As for `CC1CCCN(S(=O)(=O)c2ccc(S(=O)(=O)N3CCC4(CC3)OCCO4)cc2)C1` (configuration not stated), the inhibition is 2.2%.
For `Cc1cc(NC(=O)c2cc(-c3ccco3)on2)n(-c2ccccc2)n1`, the inhibition was 26.3%.
On to `CCNC(=S)Nc1scc(-c2ccccc2)c1C(=O)OCC`, for which the inhibition was 52.2% (active).
Regarding `COc1cc(/C=N/NC(=O)CN2CCOCC2)ccc1OCc1ccccc1`, the inhibition is -5.3%.
On to `CC(CC(=O)O)Nc1ccccc1O` (configuration not stated), for which the inhibition was 49.3%.
Take `O=C(NC(=S)Nc1cccc2ncccc12)c1ccccc1`: the inhibition was 30.3%.
As to `CCOc1ccccc1N1CC(C(=O)Nc2ccc3c(c2)OCCO3)CC1=O` (configuration not stated), the inhibition was 1.4%.
The same measure for `O=c1oc2c(CN3CCOCC3)c(O)ccc2c2c1CCC2`: 14.1%.
The same measure for `CC1(C)CC(=O)C(C=Nc2cccnc2/N=C/C2=C(O)CC(C)(C)CC2=O)=C(O)C1`: 58.8% (active).
As for `CC(c1ccccc1)n1cc(C(=O)NCCN2CCOCC2)nn1` (configuration not stated), the inhibition was -7.2%.
The same measure for `CN1CCN(c2ccc(Cl)cc2NC(=O)CCN2C(=O)c3ccccc3C2=O)CC1`: -10.2%.
Then `CCCC(O)(c1ccc(Cl)cc1)C(CN1CCOCC1)c1ccccc1` (configuration not stated), with 5.2%; and `O=C(Nc1cccc(S(=O)(=O)Nc2ccccc2F)c1)c1ccc2ccccc2n1`, with 44.1%.
The same measure for `CCN1CCN(C(C(=O)NC2CCCC2)c2cc3c(cc2[N+](=O)[O-])OCO3)CC1` (configuration not stated): 46.2%; for `COc1ccccc1NC(=O)Cn1cnc2sc(C(=O)NCc3ccco3)c(C)c2c1=O`: -4.1%.
For the compound `CN1CCN(C(=O)C2=C[C@@H](c3ccccc3)C[C@@H](OCc3ccc(CO)cc3)O2)CC1`, the inhibition is 1.7%.
For the compound `O=C1C(=Cc2ccco2)C(=O)c2ccccc21`, the inhibition is -11.7%.
As to `Cc1ccc(C(=O)Nc2ccc(Br)cc2)cc1S(=O)(=O)Nc1ccccn1`, the inhibition is 3.7%.
The same measure for `O=S(=O)(c1ccccc1)c1nc(NCc2cccnc2)sc1Cl`: -5.8%; for `O=C(O)C1CCC(=O)N1Cc1ccc(F)cc1` (configuration not stated): -3.6%.
In the case of `Cc1oc(/N=C/c2ccccc2O)c(C#N)c1C`, the inhibition is -16.8%.
As for `Cc1ccc(C2C3CN(C(C)C)CC=C3C(C#N)=C(N)C2(C#N)C#N)cc1` (configuration not stated), the inhibition was 24.4%.
Regarding `COCCN(CCOC)Cc1c(O)ccc2c3c(c(=O)oc12)CCC3`, the inhibition is 50.9% (active).
Then `O=[N+]([O-])c1ccc(C[n+]2ccc(Cc3ccccc3)cc2)cc1`, with 31.5%; and `O=C(O)c1cc(-c2ccc(/C=C3/SC(=S)N(Cc4ccccc4)C3=O)o2)ccc1Cl`, with -34.8%.
As to `N#CC1=C(N)N(c2ccccc2C#N)C2=C(C(=O)CCC2)C1c1ccsc1` (configuration not stated), the inhibition was 19.7%.
Regarding `CCOc1ccccc1NC(=O)CCN(c1ccc(C)cc1)S(=O)(=O)c1ccccc1`, the inhibition is 5.3%.
For the compound `CN(Cc1ccccc1)CC(O)COc1ccc(CNCCc2ccncc2)cc1` (configuration not stated), the inhibition was -5.6%.
Turning to `Cc1cc(C)cc(NC(=S)NCC2CCN(C(C)c3ccccc3)C2)c1` (configuration not stated), the inhibition is -1.3%.
In the case of `COc1cc2cnc(Cl)nc2cc1OC`, the inhibition is 54.8% (active).
On to `O=C1NC(Cc2ccccc2)C(=O)N1Cc1cc([N+](=O)[O-])cc2c1OCOC2` (configuration not stated), for which the inhibition is -4.9%.
Consider `N#C/C(=C\c1cn(CCOc2ccccc2)c2ccccc12)C(=O)NCc1ccco1`, for which the inhibition was -1.2%.
Then `C[C@]12CC[C@@H]3c4ccc(O)cc4CC[C@H]3[C@@H]1CC[C@@H]2O`, with -6.7%.
`CCOC(=O)COc1ccc(/C=C/[N+](=O)[O-])c(OCC(=O)OCC)c1`: the inhibition was 1.7%.
Take `O=c1c(-c2nnc(SCc3ccc(Cl)cc3Cl)o2)cccn1Cc1ccccc1`: the inhibition is 7.2%.
The same measure for `Cc1ccc2c(c1)c1c(n2CC(O)CNC(C)(C)C)CCCC1` (configuration not stated): 27.9%.
For `COCCn1c(N)c(C(=O)Nc2sc3c(c2C(=O)OC)CCCC3)c2nc3ccccc3nc21`, the inhibition was 11.1%.
For the compound `COC(=O)c1ccc(NC(=S)NC2c3ccccc3CC2O)cc1` (configuration not stated), the inhibition is 15.2%.
Then `CCCCOc1ccc(Nc2nc(C)cc(C)c2C#N)cc1`, with 6.1%.
Consider `O=C(Nc1ccc(N2CCCCCC2)cc1)c1ccccc1Cl`, for which the inhibition is 27.3%.
With `CCCN1C(=O)/C(=C\C=C2/Sc3ccccc3N2CCO)SC1=S`, the inhibition was 10.5%.
Then `O=C(O)CN1C(=O)/C(=C/c2ccsc2)SC1=S`, with -5.3%.
The same measure for `Cc1cc(=O)c2ccccc2s1`: 0.5%.
The same measure for `Cc1ccc(CC(=O)Nc2cccnc2)cc1`: 10.1%; for `O=C(NCc1cccnc1)c1ccc(COc2ccccc2Br)o1`: 11.6%; for `COc1ccc(-c2nnc3ccc(SCC(=O)N4CCOCC4)nn23)cc1`: -2.8%.
On to `CCOc1cc(N2CCOCC2)c(OCC)cc1NC(=O)c1ccco1`, for which the inhibition was 25.1%.
Then `CNc1nc2[nH]c(=O)c3c(c2s1)OC(N)=C(C#N)C3c1ccccc1` (configuration not stated), with 52% (active); and `CCn1cnc2cc(NCc3nc4ccccc4n3Cc3ccccc3)ccc21`, with 50.6% (active); and `CCOc1ccc(C(=O)N[C@H](C(=O)Nc2ccc(OC)c(S(=O)(=O)N3CCOCC3)c2)C(C)C)cc1`, with 10.3%.
Then `CCc1cccc(C)c1NC(=O)CO/N=C(\C)c1cc2ccccc2o1`, with 60.5% (active); and `COc1cc(C)ccc1OCCOCCOc1cccc2ccc(C)nc12`, with 8.5%; and `Cc1cc(=O)oc2cc(OCC(O)CN3CCN(c4ccc(F)cc4)CC3)ccc12` (configuration not stated), with 7.1%.
In the case of `Cc1cccc(N2CCN(C(=S)Nc3ccc4nc(N5CCN(C)CC5)cc(C)c4c3)CC2)c1C`, the inhibition is 16.2%.
The same measure for `CCN(CC)S(=O)(=O)c1cccc(C(=O)OCC(=O)NC(C)c2ccccc2)c1` (configuration not stated): -2.8%.
Regarding `CC1(C)OC(C)(C)/C(=C/Nc2ccc(O)cc2)C1=O`, the inhibition is 52.5% (active).
Take `CCN(CC)c1ccc(/C=N/N2CCOCC2)cc1`: the inhibition was 14.3%.
For `CCN1C(=O)c2cccc3c(NS(=O)(=O)c4ccc(NC(C)=O)cc4)ccc1c23`, the inhibition was 55.9% (active).
In the case of `O=C(O)CNc1nc(Cl)ccc1[N+](=O)[O-]`, the inhibition was 13.4%.
Then `N#CCCn1c2ccccc2c2nc3ccccc3nc21`, with -21.1%; and `CCCCc1nnc(NC(=O)CSc2nc(=O)cc(N)n2-c2ccccc2)s1`, with 0.8%; and `Cc1cc(Nc2c(C#N)c(N)nn2C)ccc1F`, with 0.7%.
Take `CCCn1c(/N=C/c2cc(OC)ccc2O)nc2ccccc21`: the inhibition is 13.5%.
Then `Nc1nc(SCc2c(Cl)cccc2Cl)n[nH]1`, with -8.6%; and `O=C(CNc1ccc2ccccc2c1)NNC1=NCCC1`, with 52.9% (active).
Then `COc1cc2cnncc2cc1OC`, with -4.8%; and `CONC(=O)c1cc(OCC(F)(F)F)ccc1OCC(F)(F)F`, with -7.9%; and `CCOC(=O)N1CCN(C2=Nc3cccc4cccc2c34)CC1`, with 58.5% (active).
Then `Cc1cc(C)n(CCN(C)c2nc3nonc3nc2NC2CC2)n1`, with 14.8%; and `COc1ccc(-c2ccc(/C=N/N3C(=O)C4C5C=CC(C6CC56)C4C3=O)o2)c([N+](=O)[O-])c1` (configuration not stated), with 42.2%.
As for `c1ccc(CC2CNc3ccccc3CN2)cc1` (configuration not stated), the inhibition is -7%.
Then `CC(=O)c1cn(CC(=O)Nc2ccc(C)cc2C)c2ccccc12`, with -0.4%.
For `Oc1ccc(Br)cc1C=Nc1ccc2[nH]ncc2c1`, the inhibition was 55.4% (active).
Regarding `CCOc1cc(C2C(C#N)=C(N)Oc3n[nH]c(-c4ccncc4)c32)cc([N+](=O)[O-])c1O` (configuration not stated), the inhibition is 24.5%.
Then `CCOc1ccc(C(Nc2cccnc2)c2cc(Cl)c3cccnc3c2O)cc1` (configuration not stated), with 66% (active).
The same measure for `Cc1cc(C)n2c(SCc3ccc(Cl)cc3Cl)nnc2n1`: -3.9%; for `Cc1ccc(N2C(=O)/C(=C\c3ccco3)SC2=S)cc1`: 39.7%.
The same measure for `O=C(NC(=S)Nc1ccc2ncccc2c1)c1ccccc1`: 55.9% (active); for `COc1ccc(N=Cc2cc(Cl)ccc2O)cc1Cl`: 40.6%.
For the compound `Oc1ccc2ccccc2c1CN1CCCC1`, the inhibition was 67.8% (active).
In the case of `COC(=O)c1c(-c2ccc(C)cc2)csc1NC(=O)C1CC=CCC1C(=O)O` (configuration not stated), the inhibition was 2.6%.
The same measure for `CC1CC(C)CN(CCCNC(=O)c2csc3c2CCCC3)C1` (configuration not stated): 8.3%; for `Cc1ccc(S(=O)(=O)NNC(=O)c2sccc2-n2cccc2)cc1`: -2.5%.
For `CCCC(=O)OCCNc1cc(SCc2ccco2)c2nonc2c1[N+](=O)[O-]`, the inhibition was 40.5%.

The term inhibition denotes the drop in the measured response relative to a control, in per cent.
